Results taken from PubChem BioAssay.
Activity calls are given as the source filed them.

What was measured:
[1] = molecular target: Albumin (Bos taurus) (UniProt P02769); assay: compounds binding labelled BSA control protein – biochemical, small-molecule microarray, Alexa647 label, 635/667 nm fluorescence, artefact control for SMM control protein annotation, profiling panel (AID 1118); conditions: BSA-A647 binding, fluorescence 635 nm, higher = more signal;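 note: score merges 667 nm emission intensity and signal-to-noise per printed compound spot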
Sequence of Albumin (Bos taurus) (P02769 whole entry, looked up): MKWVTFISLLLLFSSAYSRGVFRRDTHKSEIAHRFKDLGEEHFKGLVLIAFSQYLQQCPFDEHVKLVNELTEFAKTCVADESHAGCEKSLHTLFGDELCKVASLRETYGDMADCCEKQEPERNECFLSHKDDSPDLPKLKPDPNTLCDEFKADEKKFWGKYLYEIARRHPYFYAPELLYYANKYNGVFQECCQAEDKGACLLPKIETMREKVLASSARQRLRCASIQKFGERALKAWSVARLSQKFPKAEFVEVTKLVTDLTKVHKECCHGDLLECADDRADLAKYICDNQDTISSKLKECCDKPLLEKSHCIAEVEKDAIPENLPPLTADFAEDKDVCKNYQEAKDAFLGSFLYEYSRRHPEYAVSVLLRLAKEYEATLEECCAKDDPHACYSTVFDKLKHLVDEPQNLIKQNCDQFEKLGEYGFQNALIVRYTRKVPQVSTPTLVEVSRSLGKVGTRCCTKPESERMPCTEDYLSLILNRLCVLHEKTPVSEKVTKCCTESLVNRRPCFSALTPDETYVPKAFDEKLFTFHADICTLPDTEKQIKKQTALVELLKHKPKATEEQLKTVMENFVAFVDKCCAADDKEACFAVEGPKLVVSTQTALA

[2] = probe aXIP binding to arrayed compounds – biochemical, NeuroSMM set, 635/667 nm fluorescence, primary screen (AID 1119); conditions: small-molecule microarray, higher = more signal, called active from +8 up or from −8 down;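 note: probe is the protein aXip251-270 applied at 1 µg/mL to compound-printed slides; binding of probe to printed compounds measured as 667 nm fluorescence plus signal to noise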
[3] = probe aNOTCH3 binding on compound microarray – biochemical, small-molecule microarray, 635/667 nm fluorescence, primary screen (AID 1120); conditions: higher = more signal;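 note: probe is a biotin-tagged antibody raised against NOTCH3 rather than NOTCH3 protein; score merges spot fluorescence near 667 nm with spot signal to noise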
[4] = probe aNOTCH2 binding on compound microarray – biochemical, small-molecule microarray, 635/667 nm fluorescence, primary screen (AID 1121); conditions: higher = more signal;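 note: score merges feature fluorescence read at 667 nm with its signal to noise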
[5] = molecular target: Carbonic anhydrase 2 (Homo sapiens) (UniProt P00918); assay: compounds binding carbonic anhydrase 2 – biochemical, small-molecule microarray, Alexa647-labelled CAII, profiling panel (AID 1122); conditions: CAII-A647 binding fluorescence, higher = more signal
[6] = COS7 lysate on small-molecule microarray, probe aHis, 635 nm (AID 1123); conditions: COS7 cell lysate, fluorescence, higher = more signal;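 note: z-score combines 667nm fluorescence intensity with signal-to-noise per printed compound spot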
[7] = probe aLAP1 signal on lysate-treated microarray – cell lysate, small-molecule microarray, COS7 lysate, primary screen (AID 1124); conditions: probe aLAP1, fluorescence, higher = more signal;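 note: lysate comes from COS7 cells expressing LAP1 and is applied at 0.3 µg/mL; score merges spot fluorescence near 667 nm with signal-to-noise over triplicate slides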
[8] = system: Sam68 (KHDRBS1); assay: compounds binding KHDRBS1 protein – biochemical, small-molecule microarray, 635 nm fluorescence, primary screen (AID 1125); conditions: higher = more signal;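 note: score merges 667 nm channel intensity with signal to noise over triplicate slides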
[9] = system: Chordin-like protein 2 (CHRDL2); assay: compounds binding chordin-like 2 – biochemical, small-molecule microarray, 635 nm fluorescence, primary screen (AID 1126); conditions: fluorescence 635 nm, higher = more signal;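 note: printed compound slides probed with Chrdl2 protein at 4 µg/mL for 1 h at 4 C; score merges 667 nm emission intensity with signal to noise over three replicate slides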
[10] = molecular target: Concanavalin-A (Canavalia ensiformis) (UniProt P02866); assay: compounds binding concanavalin A lectin – biochemical, small-molecule microarray, Alexa647 label, 635 nm, artefact control for SMM control protein annotation, primary screen (AID 1127); conditions: ConA-A647 binding fluorescence, higher = more signal;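 note: z combines 667 nm emission intensity with signal-to-noise across three replicate slides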
Sequence of Concanavalin-A (Canavalia ensiformis) (P02866 whole entry, looked up): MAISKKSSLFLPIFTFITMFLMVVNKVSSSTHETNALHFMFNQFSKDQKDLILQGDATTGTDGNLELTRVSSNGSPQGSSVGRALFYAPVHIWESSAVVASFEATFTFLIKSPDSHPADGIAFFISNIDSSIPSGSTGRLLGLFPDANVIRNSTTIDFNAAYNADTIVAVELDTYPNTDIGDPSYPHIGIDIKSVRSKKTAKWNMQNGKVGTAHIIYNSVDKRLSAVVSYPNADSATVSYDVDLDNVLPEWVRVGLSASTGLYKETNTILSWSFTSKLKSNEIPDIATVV

Row | SMILES | composite z-score [1] | composite Z-score [2] | composite z-score [3] | composite z-score [4] | composite z-score [5] | composite z-score [6] | composite z-score [7] | composite z-score [8] | composite z-score [9] | composite z-score [10]
1 | CC(CO)N1C(=O)[C@@H]2[C@H]3C(=O)OCC=C[C@H]3OC23C=CCN(Cn2nnc4ccccc42)C(=O)[C@@H]13 (stereo not given in full) | -0.779 | 0.6 (inactive) | -0.256 | -0.13 | 0.419 | 0.523 | -0.199 | -0.766 | -0.851 | -0.967
2 | CCOC(=O)C[C@H]1[C@H](OC(=O)c2cc3ccccc3oc2=O)[C@@H](NC(=O)c2ccccc2)c2cc(OCCCO)ccc2N1C(=O)c1ccccc1 | -0.122 | 0.0916 (inactive) | -0.0199 | -0.147 | -0.129 | 0.236 | -0.155 | 0.64 | 0.498 | 0.535
3 | CC(C)N1C(=O)C[C@@](C(=O)NC2CC2)(c2ccc([N+](=O)[O-])cc2)[C@H]1c1ccc(CO)cc1 | -1.1 | -0.239 (inactive) | -0.339 | -0.14 | 0.525 | 2.95 | 0.965 | -0.203 | -1.08 | -0.0039
4 | CC(C)C(O)C1C=CC2C(=O)N(c3ccccc3)C(=O)C2N1Nc1ccccc1 (stereo not given) | 0.938 | -0.221 (inactive) | 0.228 | -0.131 | 0.698 | 3.02 | 0.281 | 1.31 | -0.235 | 0.966
5 | CC(C)N1C(=O)c2ccccc2[C@@H](C(=O)NCCN2CCOCC2)[C@@H]1c1ccc(CO)cc1 | 0.466 | 1.62 (inactive) | -0.313 | -0.155 | 0.786 | -0.735 | -0.523 | -1.21 | -1.51 | -0.538
6 | [N-]=[N+]=Nc1ccccc1[C@H]1OC(c2ccc(OCCCO)cc2)=N[C@@]1(Cc1ccccc1)C(=O)NCCN1CCOCC1 | 0.887 | 1.16 (inactive) | 0.457 | 0.117 | 0.529 | 2.87 | 0.634 | 1.3 | 0.0045 | 1.16
7 | C=C[C@H](C)[C@H](OC(=O)Nc1ccc(SC)cc1)c1ccc(OCCO)cc1 | 0.548 | 2.78 (inactive) | -0.0647 | -0.0533 | 0.575 | 2.19 | 0.277 | 1.06 | 0.516 | 1.04
8 | C[N+](C)(C)CCCC[C@@H]1NC(=O)[C@@H]2C[C@H](C(=O)NCCCCCCN)[C@H](c3cccc(OCCO)c3)N2C1=O | 0.919 | 1.24 (inactive) | 0.39 | 0.409 | 0.608 | 1.54 | 0.731 | 1.31 | 0.518 | 1.12
9 | CCCCC=C[C@@H](NC(=O)OCc1ccccc1Cl)c1ccccc1 | 0.997 | -0.418 (inactive) | 1.74 | 0.825 | 0.526 | 2.65 | 0.0357 | 1.3 | -0.747 | 1.13
10 | C=CCOC(=O)[C@@]1(Cc2ccccc2)C[C@H]2CO[C@H](c3ccc(OC)cc3)N2C1=O | 0.484 | -0.415 (inactive) | -0.0615 | -0.107 | -0.0067 | 0.146 | 0.0469 | 0.168 | 0.194 | 0.192
